Assay results reported in PubChem BioAssay (NCI).
This is part of a sample that, as a whole, favours compounds with a hit. Of some 83,000 tested, about 20% had one in any assay.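 Cells were grown in 96-well plates and exposed to the test compound at a single concentration for 48 hours; results are reported as percent growth, with values below 10 considered active.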 Unmarked numbers belong to inactive results. Active and inactive are the calls of the source.

Test system: SNB-19 CNS
Test: NCI-60 one-dose screen, 48 h (100 = growth as untreated, 0 = no growth, -100 = all killed)
Conditions: 10 µM unless noted

In the case of `COc1cc2cc(Oc3ccc(NC(=O)Nc4ccc(Cl)c(C(F)(F)F)c4)cc3)c(C)nc2cc1OCCN1CCCCC1`, the growth is reported as -51.7% (active).
For `COc1cc2nc(N3CCC[C@H](NC4=CC(=O)c5ccccc5C4=O)C3)nc(N)c2cc1OC`, the growth was -74.7% (active).

Compared with `CN1CCN(c2ccc3nc(-c4ccc5nc(-c6ccc(C(F)(F)F)cc6)[nH]c5c4)[nH]c3c2)CC1`, `COc1cc(C(F)(F)F)ccc1-c1cc(-c2ccc(F)cc2)n[nH]1` is higher in growth: 74.2% for the first, 77.9% for the second.

First: Clc1ccc(Nc2nc(Nc3ccccc3)nc(Nc3ccc(-c4cc(-c5ccc(Cl)cc5)on4)cc3)n2)cc1
Second: COc1ccc(NC(=O)c2ccc3c(c2)nc(-c2ccc(Cl)cc2)n3-c2cc(C(C)(C)C)[nH]n2)cc1
The growth of the first is lower: 76.7% for the first, 82.6% for the second.

First: C=C1CC[C@@H]2[C@@](C)(CCC[C@]2(C)C(=O)O)[C@@H]1CC[C@H](CO)CCO
Second: COC(=O)[C@@]12CC[C@@H](C)[C@]3(C[C@@H](c4ccoc4)OC3=O)[C@H]1CC[C@@H]1O[C@@]12C
The growth of the first is lower: 101% for the first, 102% for the second.

Going from `COC(=O)CCC(=O)c1ccccc1` to `O=C(COc1cccc(/C=C2\COc3ccccc3C2=O)c1)c1ccccc1`, the growth falls from 102% to 100%.

Going from `COc1ncnc2c1ncn2C/C(Br)=C(\Br)CCl` to `C=CC(=O)N1CC2(CC(n3nc(-c4ccc(Oc5ccccc5)cc4)c4c(N)ncnc43)C2)C1`, the growth falls from 89.9% to 36.6%.

First: CN1CCC(OC2c3ccccc3CCc3ccccc32)CC1
Second: COc1ccc(/C=N/NC(=O)c2cnn(CC(O)Cc3ccccc3)c2N)cc1OC1CCCC1 (stereo unspecified)
The growth of the first is higher: 99.2% for the first, 92.3% for the second.

First: O=[N+]([O-])c1ccc(C=C2C(Cl)=C(Cl)C(Cl)=C2Cl)cc1
Second: COc1ccc(/C=C2\Oc3cc(C)c(Cl)cc3C2=O)cc1OC
The growth of the first is lower: 80.6% for the first, 98.4% for the second.

Compared with `COc1ccc(OC)c(/C=C2\Oc3cc(O)ccc3C2=O)c1`, `COc1ccc(OC)c(C2C(C#N)=C(N)Oc3cc(O)ccc32)c1` (stereo unspecified) is higher in growth: 95.5% for the first, 102% for the second.

Compared with `COc1ccc(-c2nc3sc(C)cn3c2/C=C/C(=O)c2cc(OC)c(OC)c(OC)c2)cc1`, `CCOC(=O)c1c(-c2cc(OC)c(OC)c(OC)c2)csc1N` is higher in growth: 75.6% for the first, 108% for the second.

First: Cc1cc(=O)c2c(C)ccc(C)c2[nH]1
Second: CCN(CC)CCCNc1ccc(C)c2sc3ccccc3c(=O)c12
The growth of the first is higher: 99.8% for the first, 46.7% for the second.

Going from `O=C1CN2CCC1C/C2=C\c1ccnc2c(Cl)cccc12` (stereo unspecified) to `O=C1C(N2CCOCC2)=Cc2cccc3cccc1c23`, the growth falls from 98.2% to 92.4%.

First: O=C1c2ccccc2-c2nnc(-c3ccc(Br)cc3)cc21
Second: N#Cc1c(-c2cccc(F)c2)cc(-c2ccc(Br)s2)[nH]c1=O
The growth of the first is higher: 87.1% for the first, 78.4% for the second.

Compared with `COc1ccc(-c2nn(-c3ccc(NC(=O)c4ccc(Cl)c(Cl)c4)cc3)cc2-c2ccncc2)cc1Cl`, `COc1ccc(-c2csc3c2-n2cccc2C3=O)cc1O` is lower in growth: 56.7% for the first, 41.4% for the second.

Compared with `O=c1oc2ccccc2cc1-c1csc(N=Nc2c(O)[nH]c3ccc(Cl)cc23)n1`, `Oc1cccc(Nc2nc(-c3ccccn3)cs2)c1` is lower in growth: 99.2% for the first, 98.8% for the second.

Compared with `O=S(=O)(/N=C1C=C/C(=N\S(=O)(=O)c2ccccc2)c2ccccc2\1)c1ccccc1`, `Cc1ccc(S(=O)(=O)N2CCc3ccc(O)c4c3C2Cc2cc(Cl)ccc2-4)cc1` (stereo unspecified) is lower in growth: 116% for the first, 83.9% for the second.

`CC(=O)N(CC(O)CO)c1c(I)c(C(=O)NCCO)c(I)c(C(=O)NCC(O)CO)c1I` (stereo unspecified) and `CC(C)NCC(O)COc1ccc(CCOCC2CC2)cc1` (stereo unspecified) are the same in growth: 106% for the first, 106% for the second.

Going from `N#CC1=C(N)Oc2cc(N)ccc2C1c1ccc(F)cc1` (stereo unspecified) to `C[C@@H](Oc1cc(-c2cnn(C3CC4(CCNCC4)C3)c2)cnc1N)c1c(F)ccc(Cl)c1Cl`, the growth falls from 81.1% to 61.6%.

Compound `Cc1nc2ccc(Cl)cc2n1C` has a growth of 99.5%.

`Cc1c(C(=O)Nc2nc(-c3ccccc3)cs2)nnn1-c1ccccc1Br` gave a growth of 61.1% [50 µM].

Test system: U251 CNS
Test: as above
Conditions: 10 µM unless noted

`COc1cc2cc(Oc3ccc(NC(=O)Nc4ccc(Cl)c(C(F)(F)F)c4)cc3)c(C)nc2cc1OCCN1CCCCC1` was tested, and the growth was -76.4% (active).
`COc1ncnc2c1ncn2C/C(Br)=C(\Br)CCl` was tested, and the growth was -71.8% (active).
`COc1cc2nc(N3CCC[C@H](NC4=CC(=O)c5ccccc5C4=O)C3)nc(N)c2cc1OC` was tested, and the growth was -90.2% (active).
`COc1ccc(-c2csc3c2-n2cccc2C3=O)cc1O` was tested, and the growth was 4.86% (active).

Compared with `CN1CCN(c2ccc3nc(-c4ccc5nc(-c6ccc(C(F)(F)F)cc6)[nH]c5c4)[nH]c3c2)CC1`, `COc1cc(C(F)(F)F)ccc1-c1cc(-c2ccc(F)cc2)n[nH]1` is higher in growth: 34.7% for the first, 80% for the second.

Compared with `Clc1ccc(Nc2nc(Nc3ccccc3)nc(Nc3ccc(-c4cc(-c5ccc(Cl)cc5)on4)cc3)n2)cc1`, `COc1ccc(NC(=O)c2ccc3c(c2)nc(-c2ccc(Cl)cc2)n3-c2cc(C(C)(C)C)[nH]n2)cc1` is higher in growth: 48.5% for the first, 83.3% for the second.

Compared with `C=C1CC[C@@H]2[C@@](C)(CCC[C@]2(C)C(=O)O)[C@@H]1CC[C@H](CO)CCO`, `COC(=O)[C@@]12CC[C@@H](C)[C@]3(C[C@@H](c4ccoc4)OC3=O)[C@H]1CC[C@@H]1O[C@@]12C` is higher in growth: 102% for the first, 105% for the second.

Going from `COC(=O)CCC(=O)c1ccccc1` to `O=C(COc1cccc(/C=C2\COc3ccccc3C2=O)c1)c1ccccc1`, the growth falls from 100% to 60.9%.

Going from `CN1CCC(OC2c3ccccc3CCc3ccccc32)CC1` to `COc1ccc(/C=N/NC(=O)c2cnn(CC(O)Cc3ccccc3)c2N)cc1OC1CCCC1` (stereo unspecified), the growth falls from 92.5% to 85.6%.

First: O=[N+]([O-])c1ccc(C=C2C(Cl)=C(Cl)C(Cl)=C2Cl)cc1
Second: COc1ccc(/C=C2\Oc3cc(C)c(Cl)cc3C2=O)cc1OC
The growth of the first is lower: 20.1% for the first, 96.8% for the second.

Going from `COc1ccc(OC)c(/C=C2\Oc3cc(O)ccc3C2=O)c1` to `COc1ccc(OC)c(C2C(C#N)=C(N)Oc3cc(O)ccc32)c1` (stereo unspecified), the growth rises from 89.5% to 99%.

First: COc1ccc(-c2nc3sc(C)cn3c2/C=C/C(=O)c2cc(OC)c(OC)c(OC)c2)cc1
Second: CCOC(=O)c1c(-c2cc(OC)c(OC)c(OC)c2)csc1N
The growth of the first is lower: 47.1% for the first, 97.2% for the second.

Compared with `C=CC(=O)N1CC2(CC(n3nc(-c4ccc(Oc5ccccc5)cc4)c4c(N)ncnc43)C2)C1`, `O=C1c2ccccc2-c2nnc(-c3ccc(Br)cc3)cc21` is higher in growth: 21% for the first, 28.8% for the second.

Compared with `Cc1cc(=O)c2c(C)ccc(C)c2[nH]1`, `CCN(CC)CCCNc1ccc(C)c2sc3ccccc3c(=O)c12` is lower in growth: 100% for the first, 15.4% for the second.

First: O=C1CN2CCC1C/C2=C\c1ccnc2c(Cl)cccc12 (stereo unspecified)
Second: O=C1C(N2CCOCC2)=Cc2cccc3cccc1c23
The growth of the first is higher: 98.4% for the first, 92.8% for the second.

Compared with `COc1ccc(-c2nn(-c3ccc(NC(=O)c4ccc(Cl)c(Cl)c4)cc3)cc2-c2ccncc2)cc1Cl`, `Cc1ccc(S(=O)(=O)N2CCc3ccc(O)c4c3C2Cc2cc(Cl)ccc2-4)cc1` (stereo unspecified) is higher in growth: 25% for the first, 30.2% for the second.

First: O=c1oc2ccccc2cc1-c1csc(N=Nc2c(O)[nH]c3ccc(Cl)cc23)n1
Second: Oc1cccc(Nc2nc(-c3ccccn3)cs2)c1
The growth of the first is lower: 94.6% for the first, 101% for the second.

Compared with `N#Cc1c(-c2cccc(F)c2)cc(-c2ccc(Br)s2)[nH]c1=O`, `N#CC1=C(N)Oc2cc(N)ccc2C1c1ccc(F)cc1` (stereo unspecified) is higher in growth: 56.2% for the first, 83.4% for the second.

Compared with `O=S(=O)(/N=C1C=C/C(=N\S(=O)(=O)c2ccccc2)c2ccccc2\1)c1ccccc1`, `Cc1nc2ccc(Cl)cc2n1C` is higher in growth: 92.6% for the first, 99.7% for the second.

First: CC(=O)N(CC(O)CO)c1c(I)c(C(=O)NCCO)c(I)c(C(=O)NCC(O)CO)c1I (stereo unspecified)
Second: CC(C)NCC(O)COc1ccc(CCOCC2CC2)cc1 (stereo unspecified)
The growth of the first is higher: 100% for the first, 99.4% for the second.

In the case of `C[C@@H](Oc1cc(-c2cnn(C3CC4(CCNCC4)C3)c2)cnc1N)c1c(F)ccc(Cl)c1Cl`, the growth is reported as 12.1%.

For `Cc1c(C(=O)Nc2nc(-c3ccccc3)cs2)nnn1-c1ccccc1Br`, the growth was 50.8% [50 µM].
